Measured values from PubChem BioAssay (NCATS).
Unmarked numbers belong to inactive results. Records with an inconclusive call do not appear. The source made the active and inactive calls. Unless noted, calls follow the shape of the dose curve; as a rule, active = well fitted curve in either direction with a large enough effect (not every such curve was filed as active); inconclusive = small, poorly fitted or top-dose-only effect, or another doubt; inactive = flat fitted curve, though single readings scatter.

How the values were obtained:
[1] = AP1 Signaling Pathway (AID 357); conditions: ME-180 AP-1-bla reporter, EGF-induced, beta-lactamase ratio, 5 h; at 17.2 µM (top of the series) unless noted; also: % is scaled to controls: 0 for no effect and ±100 for the full control effect
In short: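 ME-180 cells with beta-lactamase reporter under AP-1 response element, stimulated with EC50 EGF; compounds tested in titration series, 5 h at 37 °C. CCF4 substrate added 2.5 h at room temperature; 460/530 nm emission ratio gave %activity and AC50.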

[2] = NFAT Signaling Pathway (AID 444); conditions: Jurkat NFAT-bla M1, carbachol, beta-lactamase ratio, 5 h; at 17.2 µM (top of the series) unless noted;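 also: carbachol stimulus at about its EC50 of 1 µM final; % is scaled to controls: 0 for no effect and ±100 for the full control effect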
In short: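 Read-out: CCF4 FRET ratio (460 nm/530 nm) after 1 h RT dye loading, used for %activity and AC50 from titration series. Cells: Jurkat NFAT-β-lactamase/M1 line, treated with compound plus 1 uM carbachol for 5 h, 37 °C.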

[3] = Stat Signaling Pathway (AID 446); conditions: ME-180 SIE beta-lactamase reporter, IL-6 stimulated, 5 h; at 17.2 µM (top of the series) unless noted;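 also: ME-180 cervical cancer cells given 40 pM IL-6 alongside compound; SIE-controlled beta-lactamase reporter measured as 460/530 nm FRET emission ratio; % is scaled to controls: 0 for no effect and ±100 for the full control effect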
In short: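 Reporter line: ME-180 cervical carcinoma, SIE-beta-lactamase. Treatment: compound with 40 pM IL-6, 5 hrs, 37 C, in low-serum OPTI-MEM with 10 mM HEPES pH 7.3. Detection: 460/530 nm fluorescence.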

[4] = target: Glucocorticoid receptor (Homo sapiens) (UniProt P04150); assay: GR-GFP Redistribution (AID 450;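 active = compounds whose dose series gives a full or clear partial fitted curve of increased nuclear translocation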; also: potency is read from the fitted curve at half-maximal effect)
Chain of Glucocorticoid receptor (Homo sapiens) (P04150 whole entry, looked up): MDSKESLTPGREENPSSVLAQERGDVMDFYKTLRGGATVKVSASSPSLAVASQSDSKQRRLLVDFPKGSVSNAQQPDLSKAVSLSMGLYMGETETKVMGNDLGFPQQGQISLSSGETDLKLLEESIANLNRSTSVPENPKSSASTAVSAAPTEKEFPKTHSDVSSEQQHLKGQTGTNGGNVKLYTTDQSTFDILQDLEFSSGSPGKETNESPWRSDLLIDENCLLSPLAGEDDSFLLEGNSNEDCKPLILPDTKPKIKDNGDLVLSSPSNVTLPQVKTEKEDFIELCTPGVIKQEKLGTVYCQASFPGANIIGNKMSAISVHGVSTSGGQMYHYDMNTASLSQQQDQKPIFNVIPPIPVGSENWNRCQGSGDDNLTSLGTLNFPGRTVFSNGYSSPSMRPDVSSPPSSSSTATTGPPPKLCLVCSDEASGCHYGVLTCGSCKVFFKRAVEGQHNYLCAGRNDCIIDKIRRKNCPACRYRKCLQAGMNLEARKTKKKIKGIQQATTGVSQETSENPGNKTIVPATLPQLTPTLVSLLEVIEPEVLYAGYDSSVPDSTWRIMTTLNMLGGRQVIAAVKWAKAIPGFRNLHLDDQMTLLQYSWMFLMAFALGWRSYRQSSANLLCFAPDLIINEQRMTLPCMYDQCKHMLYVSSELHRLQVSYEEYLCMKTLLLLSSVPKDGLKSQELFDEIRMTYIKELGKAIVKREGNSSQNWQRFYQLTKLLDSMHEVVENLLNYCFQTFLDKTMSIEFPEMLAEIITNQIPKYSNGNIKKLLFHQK

| Structure (SMILES) | activity change, negative = inhibition [1] | activity change, negative = inhibition [2] | activity, negative = inhibition [3] [%] | Potency [4] [µM] |
| --- | --- | --- | --- | --- |
| COc1ccc(-n2ccc(=O)c3c2CCCC3=O)cc1 | 1.82% | 1.88% | 3.34 | > 20.6 |
| CN1CCN(C(=O)CSc2nc(-c3ccncc3)ccc2C#N)CC1 | 2.77% | -14.8% | 1.66 | > 20.6 |
| CCCCCOC(=O)C(C)c1c(C)[nH]c(=S)[nH]c1=O (stereo not given) | 7.28% | 6.16% | -4.24 | > 20.6 |
| c1ccc(CSc2nnc(SCc3ccccn3)s2)nc1 | -9.4% | 3.91% | -4.62 | > 20.6 |
| COC(=O)c1ccc(C2/C(=C(/O)c3ccc(OC)cc3)C(=O)C(=O)N2Cc2ccco2)cc1 (stereo not given) | -4.01% | -12% | -22.4 | > 20.6 |
| Oc1ccc2c(c1)C1CCCC1(N1CCOCC1)O2 (stereo not given) | -13.6% | 16.1% | 2.31 | > 20.6 |
| O=C(Nc1ccccc1C(=O)NCCCn1ccnc1)c1ccccc1 | 1.7% | 5.76% | 3.12 | > 20.6 |
| Cc1cc(C)nc(NC(=O)c2ccc(OC(C)C)cc2)n1 | -5.46% | -4.53% | -7.33 | > 20.6 |
| CCOC(=O)C1=C(C)N=C2SC(C)C(=O)N2C1c1cccc(F)c1 (stereo not given) | -17.6% | 7.16% | 1.84 | > 20.6 |
| CCCOc1ccc(/C(O)=C2/C(=O)C(=O)N(CCN(C)C)C2c2ccncc2)cc1 (stereo not given) | -5.87% | 4.76% | 5.47 | > 20.6 |
| CCCCOc1ccccc1P(=O)(O)CP(=O)(c1ccccc1)c1ccccc1 | -13.5% | -17% | -14.9 | > 20.6 |
| O=C(O)CC1SC(=Nc2cccc(C(F)(F)F)c2)NC1=O (stereo not given) | 7.22% | 9.67% | -0.717 | > 20.6 |
| COC(=O)CC1=C(C(=O)OC)C(c2cccc(OCC(N)=O)c2)C(C#N)=C(N)O1 (stereo not given) | 26.1% | -17.4% | 6.6 | > 20.6 |
| CCOC(=O)COn1c(=O)c(-c2ccc(OC)c(OC)c2)[n+]([O-])c2ccccc21 | -0.29% | -6.08% | 4.19 | > 20.6 |
| CCN(CC)CCCN1C(=O)C(=O)/C(=C(/O)c2ccc(OC)cc2)C1c1ccco1 (stereo not given) | 9.88% | -12.1% | 10.8 | > 20.6 |
| O=C1[C@@H]2[C@H](C(=O)N1O)[C@H]1C=C[C@@H]2C1 | 5.39% | -15.3% | 10.4 | > 20.6 |
| COc1ccc(C(CC(=O)O)NC(=O)OC(C)(C)C)cc1 (stereo not given) | 12.1% | -0.371% | 3.55 | > 20.6 |
| O=c1c(C=NCCCn2ccnc2)c(-c2ccccc2)[nH]n1-c1nc2ccccc2s1 | -0.182% | -18.1% | -15.5 | > 20.6 |
| COc1ccc(OC)c(C2NC(=O)c3sc(=S)n(-c4ccccc4)c3N2)c1 (stereo not given) | -13.3% | -12.2% | -13.8 | > 20.6 |
| CN1C(=S)SC(N(O)C(=O)Nc2ccccc2)C1(C)C (stereo not given) | 1.19% | -13.4% | 2.19 | > 20.6 |
| COc1ccc(N2CC(=O)N(c3ccc(OC)c(OC)c3)CC2=O)cc1OC | 22.8% | 5.84% | 1.83 | > 20.6 |
| COC(=O)c1ccc(Cn2c(O)c(N=O)c3ccccc32)o1 | -14.4% | 18.3% | 3.14 | > 20.6 |
| Cn1c(=O)c2c(nc(NCC(O)CO)n2CCc2ccccc2)n(C)c1=O (stereo not given) | 8.87% | -3.8% | 1.91 | > 20.6 |
| C=CCOc1ccc(/C(O)=C2/C(=O)C(=O)N(CCCN3CCOCC3)C2c2ccc(OC)cc2)cc1 (stereo not given) | -6.96% | 8.61% | -4.29 | > 20.6 |
| c1ccc2c(c1)[nH]c1c(N3CCSCC3)ncnc12 | -11.4% | -20.2% | -18.7 | > 20.6 |

| Structure (SMILES) | activity change, negative = inhibition [1] | activity change, negative = inhibition [2] | activity, negative = inhibition [3] [%] | Potency [4] [µM] |
| --- | --- | --- | --- | --- |
| CCOC(=O)c1c(C)n(C)c2ccc(OC)c(NC(=O)CCN3CCSCC3)c12 | 2.45% | 4.14% | 7.06 | > 20.6 |
| Oc1c(C=NCc2ccncc2)sc2ccccc12 | -15.7% | -6.22% | -1.25 | > 20.6 |
| Fc1ccc(C2C3=C(Nc4ncnn42)c2ccccc2OC3c2ccncc2)cc1 (stereo not given) | -29% | -17% | -12.3 | > 20.6 |
| CCOc1ccc(N=C(NC#N)SCC(=O)NC2CC2)cc1 | -3.71% | -22.1% | -16.7 | > 20.6 |
| CC(C)C1Cc2c(sc3c2c(=O)n(-c2ccccc2)c2nncn32)CO1 (stereo not given) | -6.58% | -10.2% | 5.31 | > 20.6 |
| O=C(O)CCCCCN1C(=O)CCC1=O | 13.2% | 23.1% | 5.29 | > 20.6 |
| O=C(c1ccco1)N1CCN(c2ncnc3c2[nH]c2ccccc23)CC1 | -12% | 11% | -16.9 | > 20.6 |
| O=C(O)c1cnn2c(C(F)(F)F)cc(-c3ccco3)nc12 | 11% | 1.41% | 16.2 | > 20.6 |
| Cc1c(/C(O)=C2\C(=O)C(=O)N(CCN(C)C)C2c2cccnc2)cnn1-c1ccccc1 (stereo not given) | 1.75% | 9.15% | 0.0911 | > 20.6 |
| O=C(NCCc1ccccc1)/C(=N\O)c1ccccc1 | -2.29% | 11.6% | -3.56 | > 20.6 |
| CCOC(=O)c1[nH]c2ccc(C)cc2c1N=CN(CC)CC | 7.82% | -21.2% | 10.4 | > 20.6 |
| CCN(CC)CCN1C(=O)C(=O)/C(=C(/O)c2ccc(OC)cc2)C1c1ccco1 (stereo not given) | -1.18% | -15.2% | 3.92 | > 20.6 |
| O=S1CCCSC1c1cccnc1 (stereo not given) | 5.36% | 9.76% | 2.7 | > 20.6 |
| COc1ccc(C2Nc3ccccc3C(=O)N2Cc2ccco2)cc1CN1C(=O)c2ccccc2C1=O (stereo not given) | -19.7% | -14.1% | -19.4 | > 20.6 |
| Nc1ccc2ncccc2c1N | 5.69% | -85.4% (active) | -11.2 | > 20.6 |
| CCCCCC1CC(CC#CCN2CCOCC2)C(=O)O1 (stereo not given) | 9.22% | -1.87% | -2.28 | > 20.6 |
| COc1ccc(/C(O)=C2\C(=O)C(=O)N(CCN(C)C)C2c2cccc(OC)c2OC)cc1 (stereo not given) | 10.8% | -5.32% | 11.6 | > 20.6 |
| O=C(NCC(F)(F)F)N1CCOCC1 | 6.11% | 0.794% | -4.01 | > 20.6 |
| CCCCCSc1nc(O)cc(=O)[nH]1 | -9.05% | 11.4% | -6.56 | > 20.6 |
| COC(=O)CSc1nc(C)c(Oc2ccccc2)c(=O)[nH]1 | 22.2% | 15.3% | 7.32 | > 20.6 |
| Cn1c(SCC(=O)N2CCOCC2)nnc1-c1cccc(NC(=O)c2ccccc2F)c1 | -25.9% | -5.78% | 12 | > 20.6 |
| O=C(Nc1nccs1)NC(C(F)(F)F)C(F)(F)F | -10.3% | 9.14% | 10.4 | > 20.6 |
| CC(C)C(C(=O)Nc1ncn[nH]1)N1C(=O)c2ccccc2C1=O (stereo not given) | 21.4% | -9.04% | -1.14 | > 20.6 |
| CCN(CC)CCn1c(O)c(N=O)c2ccccc21 | 90.5% [activator] (active) | -17.1% | 14.5 | > 20.6 |
| CN(C)CCNC(=O)C12CC3(C)CC(C)(CC(C)(C3)C1)C2 | 7.28% | -25.2% | 8.6 | > 20.6 |
